Data on 32 compounds can be found in PubChem BioAssay (NCATS).

Inconclusive results are not listed. Unmarked numbers belong to inactive results. Active and inactive are the calls of the source. Unless noted, calls come from the whole dose curve.

Assay [1] concerns the target Glucocorticoid receptor (Homo sapiens) (UniProt P04150). The assay is described as follows: qHTS assay for small molecule agonists of glucocorticoid receptor signaling (AID 588532; active = well fitted curve in the direction sought with a large enough effect in the signal ratio, with a control signal flat; the % refers to the signal ratio;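 note: 100% = dexamethasone at 0.1 µM and 0% = DMSO only wells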). To be noted: HeLa MMTV-bla, beta-lactamase ratio, agonist, 18 h; hits give high values; percent of dexamethasone control, DMSO zero. Put shortly:
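Quantitative HTS using CellSensor MMTV-bla HeLa cells in charcoal/dextran-treated serum; compounds tested up to 92 uM. After 18 h at 37 C, CCF4 dye reported reporter induction.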
(In general: qHTS replaces the single test concentration by a dilution series.)

Assay [2] shares this target. The assay is described as follows: qHTS assay for small molecule antagonists of glucocorticoid receptor signaling (AID 588533; active = well fitted inhibition curve with a large enough effect in the signal ratio, with a control signal flat, not every such curve was filed as active; the % refers to the signal ratio;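 note: cells stimulated with 2 nM dexamethasone as agonist; % is set by controls: 0 for no effect and ±100 for the full control effect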). Conditions: HeLa MMTV-bla, GRE beta-lactamase ratio, antagonist mode, 18 h; series mostly up to 76.8 µM. Put shortly:
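Antagonist-mode qHTS: compound titrations added to GRE-bla HeLa cells, then dexamethasone 2 nM final; 18 h, 37 C. CCF4 FRET fluorescence normalized to dexamethasone and DMSO; IC50 from Hill fit.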

In assay [3] the target is Vitamin D3 receptor (Homo sapiens) (UniProt P11473). The assay is described as follows: qHTS assay for small molecule agonists of vitamin D receptor signaling (AID 588543).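 Note: 0% = DMSO basal and 100% = reference agonist control.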 Conditions: HEK293T VDR-UAS-bla, beta-lactamase ratio, 16 h; series mostly up to 76.8 µM. Put shortly:
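Measured: β-lactamase reporter activity (CCF4, 405 nm excitation, 460/530 nm emission) in HEK293T VDR-UAS-bla cells after 16 h compound exposure at 37 °C. Normalization against 50 nM 1α,25-dihydroxyvitamin D3 and DMSO; Hill-fit EC50.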

Assay [4] can be described thus: qHTS assay for small molecule activators of the nuclear factor-kappa B (NF-kB) signaling pathway (AID 651749; active = well fitted activation curve with a large enough effect in the signal ratio; the % refers to the signal ratio; note: % of control where 0% means no effect). To be noted: NF-kB-bla ME-180 cells, beta-lactamase FRET ratio, 16 h; activation: hits give high values. Put shortly: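 FRET-based beta-lactamase detection in ME-180 cells reports NF-kB response-element-driven transcription following overnight (16 hr) compound treatment.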

Assay [5] addresses Bile acid receptor (Homo sapiens) (UniProt Q96RI1). The assay is described as follows: qHTS assay for small molecule antagonists of farnesoid X receptor signaling (AID 588526). Note: % is set by controls: 0 for no effect and ±100 for the full control effect. Conditions: HEK293T FXR-UAS-bla, beta-lactamase ratio, antagonist mode; series mostly up to 76.7 µM. Put shortly: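 Beta-lactamase reporter antagonist mode: HEK293T FXR-UAS-bla cells, titrated compound, CDCA stimulation, 16 h 37 C, CCF4 dye 2 h RT. Data normalized to CDCA 50 uM and DMSO; Hill-fit IC50.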

The target in assay [6] is Peroxisome proliferator-activated receptor gamma (Homo sapiens) (UniProt P37231). The assay is described as follows: qHTS assay for small molecule antagonists of peroxisome proliferator-activated receptor gamma signaling (AID 588537; active = well fitted inhibition curve with a large enough effect in the signal ratio, with a control signal flat, not every such curve was filed as active; the % refers to the signal ratio;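 note: reporter cells co-stimulated with 50 nM rosiglitazone agonist during compound treatment; % of control where 0% means no effect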). Conditions: HEK293 PPARg-UAS-bla, beta-lactamase ratio, antagonist mode; series mostly up to 76.8 µM. Put shortly: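 Cell-based beta-lactamase assay; GW9662 served as the antagonist control. Stimulation used rosiglitazone, final 50 nM, 16 h, 37 C.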

Assay [7] is described as follows: qHTS assay for small molecule agonists of the antioxidant response element (ARE) signaling pathway (AID 651741; active = well fitted activation curve with a large enough effect in the signal ratio; the % refers to the signal ratio; note: potency is the fitted concentration of half-maximal effect; for activation: % of control where 0% means no effect). To be noted: HepG2 ARE-bla reporter, beta-lactamase FRET ratio, 16 h; series mostly up to 96 µM. Put shortly:
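Agonist activity is measured as ARE-driven beta-lactamase expression in a stable HepG2 reporter line, using 16 h compound treatment at 37 C and a FRET substrate fluorescence readout after 2 h.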

Assay [8] addresses Androgen receptor (Homo sapiens) (UniProt P10275). The assay is described as follows: qHTS assay for small molecule agonists of androgen receptor signaling (AID 588515; active = well fitted curve in the direction sought with a large enough effect in the signal ratio, with a control signal flat; the % refers to the signal ratio; note: % is set by controls: 0 for no effect and ±100 for the full control effect). Conditions: AR-UAS-bla HEK293, beta-lactamase ratio, agonist 16 h; activation: hits give high values. Put shortly:
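Stimulation of an AR-responsive β-lactamase reporter in GripTite HEK293 cells was measured after 16 h compound exposure at 37 °C, via CCF4 fluorescence after 2 h RT. EC50 from Hill fits, normalized to R1881 at 30 nM.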

For assay [9] the target is unchanged. The assay is described as follows: qHTS assay for small molecule antagonists of androgen receptor signaling (AID 588516; active = well fitted curve in the direction sought with a large enough effect in the signal ratio, with a control signal flat, not every such curve was filed as active; the % refers to the signal ratio; note: % is set by controls: 0 for no effect and ±100 for the full control effect). To be noted: AR-UAS-bla HEK293, beta-lactamase ratio, antagonist mode, 16 h; series mostly up to 76.8 µM. Put shortly: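 Compounds tested in titration against 10 nM R1881 in AR-responsive bla reporter HEK 293 cells; CCF4 fluorescence (460/530 nm) after 16 h exposure gave IC50 and efficacy.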

Sequence of Glucocorticoid receptor (Homo sapiens) (P04150 whole entry, looked up): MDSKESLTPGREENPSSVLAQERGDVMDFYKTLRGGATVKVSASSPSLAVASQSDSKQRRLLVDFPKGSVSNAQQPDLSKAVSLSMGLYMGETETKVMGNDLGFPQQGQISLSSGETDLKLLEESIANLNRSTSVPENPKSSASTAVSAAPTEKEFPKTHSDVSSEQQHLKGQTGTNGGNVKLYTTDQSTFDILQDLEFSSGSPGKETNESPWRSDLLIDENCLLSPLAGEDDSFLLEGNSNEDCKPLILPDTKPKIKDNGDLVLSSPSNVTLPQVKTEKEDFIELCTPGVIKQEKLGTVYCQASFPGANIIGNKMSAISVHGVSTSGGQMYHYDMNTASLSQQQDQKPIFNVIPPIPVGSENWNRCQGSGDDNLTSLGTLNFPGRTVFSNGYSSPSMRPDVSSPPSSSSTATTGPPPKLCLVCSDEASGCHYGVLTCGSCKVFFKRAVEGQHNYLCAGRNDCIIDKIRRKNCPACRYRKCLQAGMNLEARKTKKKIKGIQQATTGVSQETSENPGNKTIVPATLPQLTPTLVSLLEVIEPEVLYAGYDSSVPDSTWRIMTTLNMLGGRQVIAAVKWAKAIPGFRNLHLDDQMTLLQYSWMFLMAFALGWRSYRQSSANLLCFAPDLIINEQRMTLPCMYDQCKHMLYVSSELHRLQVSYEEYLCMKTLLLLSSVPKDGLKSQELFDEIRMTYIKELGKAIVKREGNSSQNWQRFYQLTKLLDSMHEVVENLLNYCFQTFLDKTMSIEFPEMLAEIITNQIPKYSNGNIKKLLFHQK
Sequence of Androgen receptor (Homo sapiens) (P10275 whole entry, looked up): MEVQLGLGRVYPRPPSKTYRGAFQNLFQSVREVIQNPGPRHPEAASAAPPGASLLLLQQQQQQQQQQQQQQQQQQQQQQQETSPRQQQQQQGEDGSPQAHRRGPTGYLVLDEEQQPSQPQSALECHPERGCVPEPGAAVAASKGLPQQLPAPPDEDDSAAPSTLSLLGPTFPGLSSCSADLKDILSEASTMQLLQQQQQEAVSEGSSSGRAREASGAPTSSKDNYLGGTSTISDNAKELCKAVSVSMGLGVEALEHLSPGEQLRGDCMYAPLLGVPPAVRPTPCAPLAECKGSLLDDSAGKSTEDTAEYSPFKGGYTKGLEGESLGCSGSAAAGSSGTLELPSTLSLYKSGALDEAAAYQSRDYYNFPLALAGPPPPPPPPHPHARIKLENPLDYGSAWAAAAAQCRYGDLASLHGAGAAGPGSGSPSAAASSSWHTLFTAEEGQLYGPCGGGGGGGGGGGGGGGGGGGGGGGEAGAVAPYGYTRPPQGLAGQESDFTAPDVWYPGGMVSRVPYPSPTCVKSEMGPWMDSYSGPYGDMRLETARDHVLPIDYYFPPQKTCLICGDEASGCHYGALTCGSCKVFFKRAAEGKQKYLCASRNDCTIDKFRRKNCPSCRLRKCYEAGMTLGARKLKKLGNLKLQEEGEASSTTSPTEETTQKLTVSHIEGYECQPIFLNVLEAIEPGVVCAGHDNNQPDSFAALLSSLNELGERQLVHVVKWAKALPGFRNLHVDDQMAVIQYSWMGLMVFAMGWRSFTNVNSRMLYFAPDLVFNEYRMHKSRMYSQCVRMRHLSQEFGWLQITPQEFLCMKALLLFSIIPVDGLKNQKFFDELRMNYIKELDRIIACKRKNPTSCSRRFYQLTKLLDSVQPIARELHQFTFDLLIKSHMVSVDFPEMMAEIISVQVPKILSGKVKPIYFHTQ
Sequence of Bile acid receptor (Homo sapiens) (Q96RI1 whole entry, looked up): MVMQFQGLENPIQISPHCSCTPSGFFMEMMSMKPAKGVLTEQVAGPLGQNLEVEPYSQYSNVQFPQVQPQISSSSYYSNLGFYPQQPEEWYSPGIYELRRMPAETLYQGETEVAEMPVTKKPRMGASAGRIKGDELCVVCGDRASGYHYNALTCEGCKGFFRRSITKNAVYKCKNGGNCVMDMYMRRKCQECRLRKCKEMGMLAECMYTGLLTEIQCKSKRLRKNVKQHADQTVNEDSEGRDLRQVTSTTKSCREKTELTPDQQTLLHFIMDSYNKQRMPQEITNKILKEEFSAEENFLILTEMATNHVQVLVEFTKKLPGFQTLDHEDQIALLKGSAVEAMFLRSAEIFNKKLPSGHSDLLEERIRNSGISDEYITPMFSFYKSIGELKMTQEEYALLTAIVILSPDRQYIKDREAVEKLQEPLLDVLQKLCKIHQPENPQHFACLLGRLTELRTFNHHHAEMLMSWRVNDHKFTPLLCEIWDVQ
Sequence of Vitamin D3 receptor (Homo sapiens) (P11473 whole entry, looked up): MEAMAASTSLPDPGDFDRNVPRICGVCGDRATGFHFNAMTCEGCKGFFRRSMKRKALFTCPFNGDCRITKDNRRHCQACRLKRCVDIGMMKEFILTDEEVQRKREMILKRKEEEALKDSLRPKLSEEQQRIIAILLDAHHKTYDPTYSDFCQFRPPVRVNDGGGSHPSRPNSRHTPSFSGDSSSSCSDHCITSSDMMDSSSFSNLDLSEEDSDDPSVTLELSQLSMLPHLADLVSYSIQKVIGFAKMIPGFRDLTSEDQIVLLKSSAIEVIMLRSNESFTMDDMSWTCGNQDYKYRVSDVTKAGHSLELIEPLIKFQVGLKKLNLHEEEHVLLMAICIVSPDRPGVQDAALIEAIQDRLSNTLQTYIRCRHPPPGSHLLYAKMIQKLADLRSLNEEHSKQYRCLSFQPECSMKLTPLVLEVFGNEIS
Sequence of Peroxisome proliferator-activated receptor gamma (Homo sapiens) (P37231 whole entry, looked up): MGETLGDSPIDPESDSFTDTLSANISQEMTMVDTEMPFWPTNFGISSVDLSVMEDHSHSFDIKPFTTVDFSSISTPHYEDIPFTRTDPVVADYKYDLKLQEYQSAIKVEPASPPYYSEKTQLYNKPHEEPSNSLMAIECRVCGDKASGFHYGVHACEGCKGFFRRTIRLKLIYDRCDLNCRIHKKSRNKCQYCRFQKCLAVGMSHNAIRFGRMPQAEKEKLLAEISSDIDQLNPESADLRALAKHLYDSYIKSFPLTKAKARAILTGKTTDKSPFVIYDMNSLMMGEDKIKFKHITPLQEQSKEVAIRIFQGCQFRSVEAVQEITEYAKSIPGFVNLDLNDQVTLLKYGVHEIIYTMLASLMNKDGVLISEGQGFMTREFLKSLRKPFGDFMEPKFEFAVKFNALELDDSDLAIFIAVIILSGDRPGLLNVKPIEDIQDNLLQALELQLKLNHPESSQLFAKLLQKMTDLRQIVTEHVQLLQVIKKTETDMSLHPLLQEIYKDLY

Turning to `Cc1nn(C)c(Oc2ccccc2)c1/C=N/OCc1ccc(C(=O)OC(C)(C)C)cc1`, the activation in assay [1] was -3.9%. For the same compound, the Potency result in assay [2] is “inactive”.
In the case of `Cc1c(Cl)cccc1Cl`, the activation in assay [1] is -6.09%; in assay [4] it was -1.64%. In addition, in [2], the Potency result was “inactive”. Moreover, the outcome in assay [3] was inactive.
As for `O=C(OCC1CCC2OC2C1)C1CCC2OC2C1` (configuration not stated), the activation in [1] was -15%. Further, the result in [3] was inactive.
`CCc1c(C(=O)O)c(=O)cnn1-c1ccc(Cl)cc1`: the Potency entry in assay [5], in [2], in assay [6] and in [7] was “inactive” each time. Further, the activation in [4] was -0.428%.
For `CC(C)(C)c1cc(C(C)(C)C)c(O)c(C(C)(C)C)c1`, in [1], the activation was 22.2%. Also, the Potency entry in assay [2] and in assay [6] was “inactive” in each case.
On to `CCOC(=O)C(C)Oc1ccc(Oc2cnc3cc(Cl)ccc3n2)cc1` (configuration not stated), for which the Potency entry in assay [5] and in assay [6] was “inactive” throughout. Also, the activation in assay [1] is -6.64%. In addition, the result in assay [3] was inactive.
Consider `CC(C)O.CC(C)O.CC(C)O.CC(C)O.[Ti]`, for which the Potency result in [5], in assay [6] and in assay [7] was “inactive” each time. Further, the outcome in assay [3] was inactive. The activation in assay [4] was -1.08%.
On to `CCCCOCC(C)OCC(C)O` (configuration not stated), for which the Potency entry in assay [5] and in [6] was “inactive” in each case. The result in assay [3] was inactive.
As to `CCCCN(CCCC)CCCC`, the Potency result in [5], in assay [2] and in [7] was “inactive” each time. The activation was 8.81% in assay [1] and -1.19% in assay [4].
As to `C=CCOC(=O)CC(C)C`, the Potency entry in assay [5], in assay [2] and in assay [7] was “inactive” in each case. Further, the activation in [1] is 0.929%. Moreover, in assay [3], the outcome was inactive.
For `C[Si]1(C)O[Si](C)(C)O[Si](C)(C)O[Si](C)(C)O1`, the Potency result in assay [5], in assay [6] and in assay [7] was “inactive” each time. Moreover, in assay [3], the outcome was inactive. The activation in assay [4] was 0.122%.
In the case of `NNS(=O)(=O)c1ccc(Oc2ccc(S(=O)(=O)NN)cc2)cc1`, the Potency result in assay [5] is “inactive”. Also, the activation in [4] was -1.01%.
As for `CCCCCCCC(=O)Oc1c(Br)cc(C#N)cc1Br`, the Potency entry in assay [5], in assay [2] and in [6] was “inactive” each time. In addition, in assay [3], the result was inactive. Besides, in assay [7], the Potency is 61.1 µM (active). For the same compound, in assay [4], the activation is -2.23%.
In the case of `C=CC(=O)NC(C)(C)CS(=O)(=O)O`, the Potency result in [6] and in [7] was “inactive” throughout. In addition, the result in assay [3] was inactive.
Take `CC(C)=CCC/C(C)=C\CO`: the figures for the activation in assay [8] and in [1] were -0.0899% and -1.71%, respectively. Further, the result in [9] and in assay [3] was inactive. In addition, the Potency entry in [2], in [6] and in [7] was “inactive” each time.
With `CCCCCCCC(=O)OC`, the Potency entry in [6] and in assay [7] was “inactive” in each case. Besides, the result in [3] was inactive. Moreover, the activation in assay [4] is -1.19%.
`CCCCCCc1ccc(N)cc1`: the activation in [8] is -4.5%; in [1] it was -7.39%; in assay [4], 0.791%. Moreover, the result in [9] and in [3] was inactive. Moreover, the Potency result in [5], in assay [2] and in assay [6] was “inactive” in each case.
On to `C[Si]1(C)O[Si](C)(C)O[Si](C)(C)O1`, for which the activation in assay [8] was -4.74%. The outcome in assay [9] and in [3] was inactive. Further, the Potency entry in [5], in assay [6] and in assay [7] was “inactive” each time.
`COC(=O)CSc1cc(N=c2sc(=O)n3n2CCCC3)c(F)cc1Cl`: the figures for the activation in assay [8] and in assay [1] were -5.93% and -2.45%, respectively. Further, the Potency result in [5], in assay [2] and in assay [6] was “inactive” throughout. In addition, the outcome in assay [3] was inactive.
For the compound `O=C(Cl)c1ccc(C(=O)Cl)cc1`, in [3], the result was inactive.
Consider `CCC(=O)C1C(=O)CC(C(=O)O)CC1=O` (configuration not stated), for which the activation in assay [8] is -3.36%; in assay [1], 6.99%; in [4], 0.776%. The Potency entry in assay [5] and in [6] was “inactive” in each case. In addition, in assay [3], the outcome was inactive.
On to `O=C=NCCCCCCN=C=O`, for which the Potency entry in assay [6] and in assay [7] was “inactive” in each case. Also, the activation in [4] is 0.731%.
`CCCCC/C=C\C/C=C\CCCCCCCC(=O)OC`: the Potency result in [6] was “inactive”. In addition, in [4], the activation is -0.453%.
As to `CCCCOCCOCCOCCO`, the Potency entry in [6] and in assay [7] was “inactive” each time. Besides, the result in [3] was inactive. Moreover, the activation in [4] was -0.915%.
As to `CCCCC(CC)COC(=O)c1ccc(C(=O)OCC(CC)CCCC)cc1` (configuration not stated), in [9], the outcome was inactive. The Potency result in assay [5], in assay [6] and in assay [7] was “inactive” in each case.
For `C=C(C)C(=O)OCC[N+](C)(C)C`, the activation was 0.258% in assay [8] and -7.03% in assay [1]. Moreover, the outcome in assay [9] and in assay [3] was inactive. Besides, the Potency result in assay [2], in assay [6] and in [7] was “inactive” throughout.
As to `CCCCCCCCCCCCCCCC`, the Potency result in assay [2] and in [6] was “inactive” throughout.
As to `CC(=O)CC(=O)Nc1ccc(C)cc1C`, the activation in assay [8] was 7%; in assay [1] it was 7.78%; in assay [4] it was 0.179%. Also, the result in assay [9] was inactive. The Potency result in assay [5], in [6] and in assay [7] was “inactive” each time.
For `C=CC(=O)OCC(C)OCC(C)OCC(C)OC(=O)C=C` (configuration not stated), the activation in [1] is -17.2%.
In the case of `COC(=O)C(C)Oc1ccc(Oc2ncc(C(F)(F)F)cc2Cl)cc1` (configuration not stated), the outcome in assay [3] was inactive. For the same compound, the Potency result in assay [7] is “inactive”.
Consider `Nc1cc(Cl)c(O)c(Cl)c1`, for which the results for the activation in [8] and in assay [1] were -4.43% and 16.9%, respectively. Besides, the Potency result in assay [2] and in assay [6] was “inactive” each time. For the same compound, the outcome in assay [3] was inactive. Further, the Potency in assay [7] was 12.2 µM (active).
For the compound `O=S(=O)(O)c1ccc(N=Nc2c(O)ccc3cc(S(=O)(=O)O)ccc23)cc1`, the Potency entry in assay [7] was “inactive”. Moreover, the activation in assay [4] is -0.945%.
